# Bioassay records: PubChem, National Center for Advancing Translational Sciences (NCATS)
# Only some compounds are listed: those with a hit (about 10% of all), similar ones and a draw of the others.
# RORg inh: qHTS for inhibitors of ROR gamma transcriptional activity; Nuclear receptor ROR-gamma (Mus musculus), P51450; Drosophila S2 Gal4-RORgamma UAS-luciferase reporter, 20 h; Potency, µM (doses to about 53.6 µM), without a hit: at the top dose activity change, negative = inhibition, most hits filed as inhibitors; 5.4% of 310,000 active; AID 2551, 2010; also: % is scaled to controls: 0 for no effect and ±100 for the full control effect; nearly all actives have a fitted effect of over 60% in size
# Target sequence (P51450 whole entry, looked up, the tested form may be a part): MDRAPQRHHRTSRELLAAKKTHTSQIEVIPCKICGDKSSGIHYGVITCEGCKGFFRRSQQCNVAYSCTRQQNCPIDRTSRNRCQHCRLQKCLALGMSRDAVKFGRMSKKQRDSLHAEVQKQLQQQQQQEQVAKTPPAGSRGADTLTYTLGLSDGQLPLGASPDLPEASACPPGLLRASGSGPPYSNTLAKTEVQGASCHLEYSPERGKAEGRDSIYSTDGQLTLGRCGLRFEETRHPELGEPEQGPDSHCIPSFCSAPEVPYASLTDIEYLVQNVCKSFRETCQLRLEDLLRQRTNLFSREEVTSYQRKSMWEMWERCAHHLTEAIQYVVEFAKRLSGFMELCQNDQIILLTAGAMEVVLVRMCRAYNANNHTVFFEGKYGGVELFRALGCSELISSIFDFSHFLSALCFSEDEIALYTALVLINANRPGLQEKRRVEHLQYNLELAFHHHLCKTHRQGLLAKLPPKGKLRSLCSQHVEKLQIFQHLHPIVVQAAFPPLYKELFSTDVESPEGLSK
#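 Drosophila S2 cells stably expressing Gal4-DBD/mouse RORγ fusion under metallothionein promoter plus UAS-luciferase; compound 1 h, then 700 uM CuSO4 induction for 20 h at ambient temperature; inhibition read as reduced luminescence.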
# MCF10A rerep: A quantitative high throughput screen for small molecules that induce DNA re-replication in MCF 10a normal breast cells; AID 624296, 2012; MCF 10A DNA re-replication, Hoechst nuclear intensity, 48 h; 2.9% of 350,000 active; Potency, µM (doses to about 46.1 µM), inactives show top-dose activity, positive = re-replication, hits mostly activators; also: % of control where 0% means no effect; nearly all actives have a fitted effect of over 50% in size
# Gal4-VP16 FLuc: VP16 counterscreen qHTS for inhibitors of ROR gamma transcriptional activity. Potency, µM (highest dose often 53.6 µM), inactives show at the highest dose activity, negative = inhibition, actives largely listed as inhibitors. Drosophila S2 Gal4-VP16 UAS-luciferase, luminescence, 20 h. AID 2546, 2010. 3.5% of 310,000 active;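 also: Gal4-VP16 expression switched on by copper sulfate through the metallothionein promoter; % is scaled to controls: 0 for no effect and ±100 for the full control effect; nearly all actives have a fitted effect of over 50% in size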
# SW480 rereplic: A quantitative high throughput screen for small molecules that induce DNA re-replication in SW480 colon adenocarcinoma cells. SW480 DNA re-replication, Hoechst DNA content imaging, 48 h. Potency, µM (top dose mostly 46.1 µM), for the others: at the highest dose re-replication activation, usual class: activators. 1.8% of 340,000 active. AID 624297, 2012; also: % of control where 0% means no effect; nearly all actives have a fitted effect of over 55% in size
#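 Quantitative HTS format with DMSO vehicle controls; 48 hr drug incubation at 37 C, then 40 min Hoechst staining and scanning imager measurement at 405 nm excitation.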
# ELG1 repair inh: qHTS screen for small molecules that inhibit ELG1-dependent DNA repair in human embryonic kidney (HEK293T) cells expressing luciferase-tagged ELG1; 2.3% of 330,000 active; Potency, µM (top dose mostly 46.1 µM), for the others: at the highest dose activity change, negative = inhibition, usual class: inhibitors; HEK293T ELG1-luciferase reporter, luminescence, 16 h; DNA damage induced by 5-fluorouridine; also: % is scaled to controls: 0 for no effect and ±100 for the full control effect; nearly all actives have a fitted effect of over 55% in size
#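 In this reporter screen, reduction of luminescence relative to DMSO vehicle indicated activity. Compounds and 5-fluorouridine were added together to 2,000 cells per well, incubated for 16 hr at 37 °C, then developed with ONE-Glo.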
# Active calls of the source: *; ? = inconclusive; / = no result given; ! = a repeat was not active; [ ] = another dose, or the depositor's remark. Calls follow the shape of the dose curve; as a rule, active = well fitted curve in the direction sought with a large enough effect; inconclusive = small, poorly fitted or top-dose-only effect, or another doubt; inactive = no such curve, though single readings can be large; an effect the other way counts as inactive or inconclusive. Potency is read from the fitted curve at half-maximal effect.
SMILES,RORg inh,MCF10A rerep,Gal4-VP16 FLuc,SW480 rereplic,ELG1 repair inh
O=C(N/N=C/c1sc(N2CCCCC2)nc1-c1cccs1)C1CC1,7.1µM*,?,?,?,?
Cc1nc(-c2ccccc2)[nH]c(=O)c1Oc1ccc(Cl)cc1Cl,7%,1%,2%,-5%,8.2µM*
Cc1cccc(N2CCN(C(=O)CCCn3c(=O)c4cccn4c4cccnc43)CC2)c1C,6%,?,-3%,-15%,16µM*
Cc1ccc(-n2nc3c(N4CCC(C(=O)NCCc5ccccc5C)CC4)nnc(C)c3c2C)cc1,?,23µM*,?,9%,12%
C[C@H](NC(=O)c1ccccc1)C(=O)Nc1nc(-c2ccccn2)cs1,-4%,-3%,-7%,0%,7.3µM*
CCCCNCC,13%,/,-1%,/,/
Cc1sc2nc(SCC(=O)NCc3ccco3)n(CCc3ccccc3)c(=O)c2c1C,13µM*,?,?,8%,?
COc1ccc(S(=O)(=O)N2CCOC23CCN(S(C)(=O)=O)CC3)cc1,/,14%,/,5.2µM*,-1%
COc1ccc(/C=C(/C(=O)c2cccs2)N2C=CC=CC2=C(C#N)C#N)cc1,2.2µM*,?,2.8µM*,?,?
CN(C)CCCN(C(=O)c1ccc2c(c1)CCCC2)c1nc2cc3c(cc2s1)OCO3,-27%,16µM*,-27%,?,-9%
NC(=S)c1cnn2c(-c3cccc(C(F)(F)F)c3)ccnc12,4µM*,-1%,10µM*,-8%,0%
N#Cc1c(Cc2cccc3ccccc23)nn(CCO)c1N,/,-28%,/,-4%,/
COc1cc(-c2c(-c3cc(OC)c(OC)c(OC)c3)noc2C)ccc1F,?,?,-26%,1.3µM*,?
O=C(O)CC(Sc1n[nH]c(=S)s1)C(=O)O (centres undefined),-20%,?,-9%,-2%,24%
O=[N+]([O-])c1ccc(Nc2nc(N/N=C\c3ccc4c(c3)OCO4)nc(N3CCCCC3)n2)cc1,4.5µM*,10%,?,1%,?
COC(=O)Cc1sc(-c2ccccn2)nc1-c1ccccc1,-7%,-2%,0%,-3%,-6%
CCc1ccc(N2C(=O)C(Cl)=C(N3CCCCCC3)C2=O)cc1,?,-1%,24%,3%,2%
Cc1ccc(-c2nn(-c3ccccc3)cc2CSC(=N)N)cc1,?,?,?,?,0%
CCN1Cc2c(/C=C/c3ccccc3)nc3ccc(OC)cc3c2N(c2cccc(Cl)c2)C1,6%,26µM*,-2%,28%,?
COc1ccc(/C=C/C(=O)c2ccc(C)c([N+](=O)[O-])c2)cc1O,-84%,?,16µM*,?,?
NC(=S)NNC(=O)COc1ccccc1O,?,-4%,10%,-12%,-4%
CN(c1cccc(Cl)c1)S(=O)(=O)c1cccc(C(=O)Nc2nc3ccccc3[nH]2)c1,2.8µM*,8.2µM*,3.5µM*,?,?
CCCCN=C1NN=C(c2ccc(C)c(C)c2)CS1,7.1µM*,-4%,13µM*,7%,?
CC(C)(C)OC(=O)C[C@H]1C/C=C\C[C@H](CC(=O)N(CCO)Cc2ccccc2)C(=O)N[C@@H](Cc2ccccc2)COC1=O,/,-3%,/,-4%,-3%
CC12CCC(=O)N1C(C(=O)Nc1cc(Cl)ccc1N1CCOCC1)CS2 (centres undefined),4%,12%,-9%,-1%,3%
SMILES,RORg inh,MCF10A rerep,Gal4-VP16 FLuc,SW480 rereplic,ELG1 repair inh
c1cnc2c(OCc3cn4cccnc4n3)cccc2c1,?,12µM*,6%,-2%,?
COc1ccc2cc3c(N)c(C(=O)N4CCCC4)sc3nc2c1,-16%,16%,4%,-11%,?
COc1cccc(N2CC(=O)Nc3c(oc4nc(-c5ccccc5)cc(C)c34)C2=O)c1,-6%,5%,-11%,0%,?
Cc1ccc(S(=O)(=O)N(C)CCCC(=O)NC(C)(C)C)cc1,-3%,-3%,-16%,-23%,-1%
COc1ccc(C2CC(c3ccccc3)n3nnnc3N2)cc1 (centres undefined),0%,0%,-4%,-5%,10%
Cc1ccc(Cl)cc1NC(=O)COC(=O)CC1CCCCC1,/,-3%,/,-21%,1%
CCCCN(CCCC)CC(O)COc1ccccc1Br (centres undefined),-6%,22%,-10%,22%,-1%
Cc1cc(Cl)ccc1OCc1cn2cccnc2n1,3%,-4%,?,-4%,?
CCOc1ccccc1CNC(=O)C1CCCN(c2nnc(C)c3c(C)n(-c4ccccc4)nc23)C1 (centres undefined),?,15µM*,?,?,?
N=C(SC1CC(=O)N(c2ccc(F)cc2)C1=O)N1N=C(c2ccccc2)CC1c1ccccc1 (centres undefined),-1%,-7%,8%,0%,?
CCOC(=O)C1CCN(C(=O)COC(=O)/C=C/c2cccc(OC)c2OC)CC1,/,?,/,-6%,-8%
Cc1ccc2oc(-c3ccccc3)c(C(=O)O)c(=O)c2c1,7.1µM*,?,11µM*,13%,?
COc1ccc(-c2nc3ccccc3nc2-c2ccccc2)cc1OC,10%,?,-12%,-6%,?
CCOC(=O)C1CCCN(Cc2nc(N)nc(Nc3ccc(Cl)cc3)n2)C1 (centres undefined),13µM*,25%,?,1%,?
CC(=O)N1CCC2(CCCN(c3ccccn3)C2)CC1,-11%,/,7%,/,/
O=[N+]([O-])c1ccc(C=NNc2ccccc2)cc1,/,?,/,14%,/
COc1ccccc1N1CCN(C(=O)[C@H](C)NS(=O)(=O)c2ccc3c(c2)OCCCO3)CC1,/,15%,/,-19%,/
COc1ccc(/C=C2\SC(=O)N(CCCC(=O)Nc3cc(Cl)ccc3C(=O)O)C2=O)cc1,/,4%,/,-4%,2.1µM*
COc1ccccc1NC(=S)NN=C(C)c1ccccn1,/,22%,/,?,/
